From the supplement of paper PMC6555819

Assays:
Experiment in all cases: PBM binding z-score (relative to random genomic background probes); higher = stronger binding; sequences stand for … in GC…GCGATTGACAGCGTAGAATGAAGG
[1] = test system: PPARg:RXRa DBDmut IVT, anti-RXR (DBD mutation: RXRa K156A/R161A, NR concentration 270 nM, RXRa partner concentration 90 nM)
How it was run: (§1)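 The probes on custom Agilent 4×180K protein-binding microarrays were double-stranded, with 34-nt variable regions bearing direct-repeat seeds, single-nucleotide variants, half-site ablations and random human genomic background sequences. Incubation lasted 1 h with ligand-free nuclear receptor dimers in PBS pH 7.4, 2% milk, 0.02% Triton X-100, 1 mM DTT, 0.2 mg/mL BSA and 0.4 mg/ml salmon testes DNA. Antibodies against each partner (one per run) detected bound dimers, and fluorescence scans were regression-normalized. Binding z-scores take the random background probes as reference.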

[2] = test system: PPARg:RXRa IVT, anti-PPARg (NR concentration 270 nM, RXRa partner concentration 90 nM)
How it was run: as §1

[3] = test system: PPARg DBDmut:RXRa IVT, anti-PPARg (DBD mutation: PPARg1 K132A/R137A, NR concentration 270 nM, RXRa partner concentration 90 nM)
How it was run: as §1

[4] = test system: PPARg DBDmut IVT, anti-PPARg (DBD mutation: PPARg1 K132A/R137A, NR concentration 270 nM)
How it was run: as §1

[5] = test system: PPARg homodimer (NR concentration 180 nM)
How it was run: as §1

[6] = test system: PXR:RXRa (NR concentration 270 nM, RXRa partner concentration 90 nM)
How it was run: as §1

[7] = test system: PXR homodimer (NR concentration 270 nM)
How it was run: as §1

[8] = test system: RARa:RXR (NR concentration 270 nM, RXRa partner concentration 90 nM)
How it was run: as §1

[9] = test system: RARa homodimer (NR concentration 270 nM)
How it was run: as §1

[10] = test system: RARb:RXRa (NR concentration 270 nM, RXRa partner concentration 90 nM)
How it was run: as §1

[11] = test system: RARb homodimer (NR concentration 270 nM)
How it was run: as §1

[12] = test system: RARg:RXRa (NR concentration 270 nM, RXRa partner concentration 90 nM)
How it was run: as §1

[13] = test system: RARg homodimer (NR concentration 270 nM)
How it was run: as §1

[14] = test system: RXRa DBDmut IVT, anti-RXR (DBD mutation: RXRa K156A/R161A, NR concentration 90 nM)
How it was run: as §1

[15] = test system: RXRa homodimer (NR concentration 180 nM)
How it was run: as §1

[16] = test system: THRa:RXRa (NR concentration 90 nM, RXRa partner concentration 90 nM)
How it was run: as §1

[17] = test system: THRa homodimer (NR concentration 90 nM)
How it was run: as §1

[18] = test system: VDR homodimer (NR concentration 270 nM)
How it was run: as §1

Sequence	PBM binding z-score [1]	PBM binding z-score [2]	PBM binding z-score [3]	PBM binding z-score [4]	PBM binding z-score [5]	PBM binding z-score [6]	PBM binding z-score [7]	PBM binding z-score [8]	PBM binding z-score [9]	PBM binding z-score [10]	PBM binding z-score [11]	PBM binding z-score [12]	PBM binding z-score [13]	PBM binding z-score [14]	PBM binding z-score [15]	PBM binding z-score [16]	PBM binding z-score [17]	PBM binding z-score [18]
ACTCTGAGGACAAAGGTCAGAGCTACGCCAGTGA	1.18	4.01	0.601	0.00649	3.26	3.74	0.395	5.19	0.924	4.47	4.42	6.21	5.31	2.07	5.18	4.44	2.66	1.19
ATCGAAAGGTCGAAGGTAAGTATACCCACCCGAA	-0.0708	1.49	0.751	0.919	0.93	2.6	0.149	3.27	0.263	3.59	2.18	3.86	3.99	0.89	4.24	1.86	0.0677	0.843
CCTATTAGTTGACCATAAGGGCAACTGAAGCTCG	0.175	0.85	0.663	0.553	1.38	1	0.613	0.807	1.39	1.73	2.04	1.5	1.31	0.724	0.69	1.99	1.28	0.824
AGAATGAGGTTATACGTAGAACAGGGAAGAAAGT	4	1.9	1.52	1.09	1.26	1.09	0.773	1.36	-0.459	1.36	0.739	1.6	1.14	1.5	2.13	2.04	0.323	1.03
ATCTCTAGATAAAAGTTCAGTGAATCCCGAGGAT	-0.00193	0.486	1.04	0.904	1.13	1.57	1.32	0.986	0.594	2.13	2.21	1.29	1.8	0.614	0.778	0.538	-0.209	1.35
CCAGACAGGTGAACGGTAACTCAGTCTGGTACGC	1.49	1.08	-0.573	-0.154	0.0136	-0.325	-0.355	-0.289	-0.204	0.99	0.435	0.292	0.535	-0.0435	0.416	0.0165	-0.646	-0.453
ATCTCTAGGTAAGACTCAGTTCTGTGAAGAACGC	1.91	0.663	0.175	0.855	0.76	0.28	0.287	0.274	1.02	-0.117	0.00747	-0.271	0.0813	0.193	-0.166	0.394	0.633	0.278
AGAATGAGGTTACCAAAGAACAGGGAAACGCTTG	3.61	3.21	0.635	0.163	0.531	1.06	0.0622	1.64	0.0488	2.11	0.612	1.93	1.35	0.909	2.36	2.59	0.733	0.342
CAAACTAGGTCACAGAAGTCAAAGTCCGTGCGTA	8.28	9.03	4.57	2.37	2.34	2.34	0.405	3.34	0.949	4.35	3.41	4.45	5.16	2.03	3.63	3.3	1.26	1.16
AGAACGAGGGCAGTGAGTTGATAGCACGGGTGGC	2.18	1.32	0.223	-0.247	-0.315	0.372	2	-0.326	-0.462	1.6	0.73	0.413	0.886	1.24	0.269	0.176	-0.413	2.23
CATACAGGGTCAACTAGGCCAGAGTAGGGACGGC	2.92	4.23	1.17	0.243	2.2	3.61	0.451	4.7	0.953	4.66	3.62	5.7	5.42	2.74	6.54	3.74	1.5	2.36
ATCTCTAGGTAACCACGTTCAGTGAATGCCGAAC	2.95	2.6	1.15	0.998	0.238	-0.177	0.023	-0.2	0.526	0.324	0.366	0.142	0.288	-0.101	0.112	0.672	0.721	0.344
GCGACTGGGGCACCAGCAGGTTACCATAACTTAA	4.23	4.22	-0.601	-0.596	-0.202	0.0556	-0.64	0.555	-0.588	1.05	0.971	1.13	0.678	-0.795	0.401	1.07	-0.0837	-0.699
GCTGCTAGGTCAACTCATGGTCAGCTAAAGCTCG	4.52	4.36	-0.224	0.163	1.2	1.83	-0.544	2.76	0.409	4.46	3.69	5.16	5.42	1.45	2.86	3.17	1.15	0.269
CCTCGGAGGAGAGAAGGTCAGAGCTGTCCGCTTT	-0.223	-0.125	-1.3	-1.71	0.917	1.24	-0.114	1.74	-0.103	2.35	2.71	1.89	1.69	-0.424	1.89	1.59	-0.246	-0.0749
